From PubChem BioAssay AID1159580 (chemical genetic matrix, 2015)
Hit rate of the full screen: of about 5,500 compounds, about 2,000 (36%) were called active. Another 18% or so got no clear call; they are omitted. Cut-off read from the data, not from the text of the source: active = normalized growth mostly below about 0.91 (no sharp cut-off); inconclusive = no clear call, values can overlap the other calls; inactive = mostly above about 0.92. The list shows a part of the results.

Experiment: chemical genetic growth profiling, strain panel (AID 1159580);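 note: tested at 20 µM; growth read once vehicle control cultures reached saturation at 30 °C; 1 = growth at the plate median or of vehicle wells; lower values mean less growth of the strain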
Conditions: growth OD

Measured: normalized growth

COc1ccc2c3c1O[C@H]1C[C@@H](O)C=C[C@@]31CCN(C)C2
inactive: S. cerevisiae deletion strains, locus YJR075W, strain HOC1, active compounds read low 0.947 | S. cerevisiae deletion strains, locus YKL009W, strain mrt4, active compounds read low 1.02 | S. cerevisiae deletion strains, locus YKL068W, active compounds read low 1.02 | S. cerevisiae deletion strains, locus YKL085W, strain MDH1 (second series), active compounds read low 1 | S. cerevisiae deletion strains, locus YKL085W, strain MDH1, active compounds read low 1 | S. cerevisiae deletion strains, locus YKL160W, strain elf1, active compounds read low 0.996 | S. cerevisiae deletion strains, locus YKL190W, strain CNB1, active compounds read low 1.01 | S. cerevisiae deletion strains, locus YKR001C, strain vps1, active compounds read low 1.03 | S. cerevisiae deletion strains, locus YKR026C, strain gcn3, active compounds read low 0.974 | S. cerevisiae deletion strains, locus YKR091W, strain srl3, active compounds read low 0.99 | S. cerevisiae deletion strains, locus YLL001W, strain dnm1, active compounds read low 0.996 | S. cerevisiae deletion strains, locus YLL026W, active compounds read low 0.995 | S. cerevisiae deletion strains, locus YLL041C, strain sdh2, active compounds read low 0.999 | S. cerevisiae deletion strains, locus YLR027C, strain aat2, active compounds read low 0.989 | S. cerevisiae deletion strains, locus YLR039C, strain RIC1, active compounds read low 1.06 | S. cerevisiae deletion strains, locus YLR058C, strain SHM2, active compounds read low 1.01 | S. cerevisiae deletion strains, locus YLR102C, strain apc9, active compounds read low 1.02 | S. cerevisiae deletion strains, locus YLR113W, strain HOG1, active compounds read low 1.01 | S. cerevisiae deletion strains, locus YLR221C, strain rsa3, active compounds read low 1.02 | S. cerevisiae deletion strains, locus YLR258W, strain gsy2, active compounds read low 1 | S. cerevisiae deletion strains, locus YLR262C, strain YPT6 (second series), active compounds read low 0.984 | S. cerevisiae deletion strains, locus YLR262C, strain YPT6, active compounds read low 1.02 | S. cerevisiae deletion strains, locus YLR268W, strain sec22, active compounds read low 0.993 | S. cerevisiae deletion strains, locus YLR320W, strain mms22, active compounds read low 1.01 | S. cerevisiae deletion strains, locus YLR330W, strain CHS5, active compounds read low 1.01 | S. cerevisiae deletion strains, locus YLR342W, strain FKS1 (second series), active compounds read low 1.08 | S. cerevisiae deletion strains, locus YLR342W, strain FKS1, active compounds read low 1.01 | S. cerevisiae deletion strains, locus YLR357W, strain rsc2, active compounds read low 0.962 | S. cerevisiae deletion strains, locus YLR370C, strain arc18, active compounds read low 1 | S. cerevisiae deletion strains, locus YLR371W, strain rom2, active compounds read low 1.02 | S. cerevisiae deletion strains, locus YLR384C, strain iki3, active compounds read low 1.01 | S. cerevisiae deletion strains, locus YLR418C, strain cdc73, active compounds read low 0.991 | S. cerevisiae deletion strains, locus YML016C, strain PPZ1, active compounds read low 1 | S. cerevisiae deletion strains, locus YML032C, strain rad52, active compounds read low 1.04 | S. cerevisiae deletion strains, locus YML120C, strain ndi1, active compounds read low 0.979 | S. cerevisiae deletion strains, locus YML124C, strain tub3, active compounds read low 1.01 | S. cerevisiae deletion strains, locus YMR058W, strain fet3, active compounds read low 0.989 | S. cerevisiae deletion strains, locus YMR078C, strain ctf18, active compounds read low 1.03 | S. cerevisiae deletion strains, locus YMR125W, strain sto1, active compounds read low 0.965 | S. cerevisiae deletion strains, locus YMR129W, active compounds read low 1.01 | S. cerevisiae deletion strains, locus YMR205C, strain PFK2, active compounds read low 0.992 | S. cerevisiae deletion strains, locus YMR223W, strain ubp8, active compounds read low 1.04 | S. cerevisiae deletion strains, locus YMR231W, strain pep5, active compounds read low 1 | S. cerevisiae deletion strains, locus YMR263W, strain SAP30, active compounds read low 0.991 | S. cerevisiae deletion strains, locus YMR307W, strain GAS1, active compounds read low 1.06 | S. cerevisiae deletion strains, locus YNL067W, strain RPL9B, active compounds read low 0.989 | S. cerevisiae deletion strains, locus YNL071W, strain lat1, active compounds read low 1.01 | S. cerevisiae deletion strains, locus YNL128W, strain TEP1, active compounds read low 0.974 | S. cerevisiae deletion strains, locus YNL153C, strain GIM3, active compounds read low 0.982 | S. cerevisiae deletion strains, locus YNL183C, strain NPR1, active compounds read low 0.948 | S. cerevisiae deletion strains, locus YNL209W, strain ssb2, active compounds read low 1 | S. cerevisiae deletion strains, locus YNL233W, strain BNI4, active compounds read low 0.995 | S. cerevisiae deletion strains, locus YNL248C, strain rpa49, active compounds read low 0.996 | S. cerevisiae deletion strains, locus YNL250W, strain rad50, active compounds read low 1.01 | S. cerevisiae deletion strains, locus YNL271C, strain bni1, active compounds read low 1.02 | S. cerevisiae deletion strains, locus YNL298W, strain CLA4, active compounds read low 1.03 | S. cerevisiae deletion strains, locus YNL307C, strain MCK1, active compounds read low 1.05 | S. cerevisiae deletion strains, locus YNL322C, strain KRE1 (second series), active compounds read low 1 | S. cerevisiae deletion strains, locus YNL322C, strain KRE1, active compounds read low 1.01 | S. cerevisiae deletion strains, locus YNR049C, strain mso1, active compounds read low 1.01 | S. cerevisiae deletion strains, locus YNR052C, strain pop2, active compounds read low 1.02 | S. cerevisiae deletion strains, locus YOL006C, strain TOP1, active compounds read low 1.03 | S. cerevisiae deletion strains, locus YOL012C, strain htz1 0.856 | S. cerevisiae deletion strains, locus YOL147C, strain pex11, active compounds read low 1.01 | S. cerevisiae deletion strains, locus YOR001W, strain rrp6, active compounds read low 0.996 | S. cerevisiae deletion strains, locus YOR061W, strain CKA2, active compounds read low 1.01 | S. cerevisiae deletion strains, locus YOR069W, strain VPS5, active compounds read low 1.01 | S. cerevisiae deletion strains, locus YOR070C, strain gyp1, active compounds read low 1.01 | S. cerevisiae deletion strains, locus YOR080W, strain dia2, active compounds read low 0.994 | S. cerevisiae deletion strains, locus YOR083W, strain WHI5, active compounds read low 0.988 | S. cerevisiae deletion strains, locus YOR106W, strain vam3, active compounds read low 1 | S. cerevisiae deletion strains, locus YOR136W, strain idh2, active compounds read low 1.02 | S. cerevisiae deletion strains, locus YOR144C, strain elg1, active compounds read low 1.01 | S. cerevisiae deletion strains, locus YOR184W, strain ser1, active compounds read low 1.06 | S. cerevisiae deletion strains, locus YOR231W, strain MKK1, active compounds read low 0.987 | S. cerevisiae deletion strains, locus YOR265W, strain rbl2, active compounds read low 1 | S. cerevisiae deletion strains, locus YOR270C, strain vph1, active compounds read low 0.965 | S. cerevisiae deletion strains, locus YOR290C, strain snf2, active compounds read low 1.01 | S. cerevisiae deletion strains, locus YOR316C, strain cot1, active compounds read low 1.02 | S. cerevisiae deletion strains, locus YPL051W, strain arl3, active compounds read low 0.988 | S. cerevisiae deletion strains, locus YPL055C, strain LGE1, active compounds read low 0.935 | S. cerevisiae deletion strains, locus YPL078C, strain atp4, active compounds read low 1 | S. cerevisiae deletion strains, locus YPL106C, strain sse1, active compounds read low 1.01 | S. cerevisiae deletion strains, locus YPL240C, strain hsp82, active compounds read low 1.03 | S. cerevisiae deletion strains, locus YPL241C, strain CIN2, active compounds read low 1.01 | S. cerevisiae deletion strains, locus YPL256C, strain CLN2, active compounds read low 1.01 | S. cerevisiae deletion strains, locus YPR119W, strain clb2, active compounds read low 1 | S. cerevisiae deletion strains, locus YPR141C, strain kar3, active compounds read low 1.01 | S. cerevisiae deletion strains, locus YPR163C, strain tif3, active compounds read low 1.01 | S. cerevisiae deletion strains, locus YPR167C, strain met16, active compounds read low 1.01 | S. cerevisiae deletion strains, strain wtn01, active compounds read low 1 | S. cerevisiae strains, strain wild type, active compounds read low 1.02
